Reference: PubChem BioAssay AID2284344 (EPA ToxCast)
Records with an inconclusive call do not appear. Active and inactive are the calls of the source. Rule for the calls: active = hit-call score of the fitted dose curve at least 0.9, where 1 is the maximum; inconclusive = response in the unintended direction; inactive = score below 0.9.

These compounds were tested on frog Peroxisome Proliferator-activated Receptor-alpha (PPARa), gene 398843 (assay: ATG_frPPARa_EcoTox2: Attagene TRANS-FACTORIAL EcoTox-2 HepG2 Assay for frog Peroxisome Proliferator-activated Receptor-alpha (PPARa)).
Method: ATG_EcoTox2 is a cell-based, multiplexed assay created by modifying the existing Attagene TRANS-FACTORIAL system to include a panel of nuclear receptors from some or all the following species: human (Homo sapiens), african clawed frog (Xenopus laevis), rainbow trout (Oncorhynchus mykiss), japanese medaka (Oryzias latipes), and zebrafish (Danio rerio). The ECOTOX2-FACTORIAL format uses HepG2, a human liver cell line, with measurements taken at 24 hours after chemical dosing in a 24-well plate. ATG_frPPARa_EcoTox2 is one of 29 assay components calculated in the ATG_EcoTox2 assay. It is designed to make measurements of mRNA induction, a form of inducible reporter, as detected with fluorescence intensity signals by Reverse transcription polymerase chain reaction (RT-PCR) and Capillary electrophoresis technology.The assay endpoint ATG_frPPARa_EcoTox2 was analyzed in the positive analysis fitting direction relative to DMSO as the negative control and baseline of activity. Using a type of inducible reporter, measures of mRNA for gain-of-signal activity can be used to understand the reporter gene at the transcription factor-level as they relate to the gene PPARa. Furthermore, this assay endpoint can be referred to as a primary readout, because this assay has produced multiple assay endpoints where this one serves a reporter gene function. To generalize the intended target to other relatable targets, this assay endpoint is annotated to the nuclear receptor intended target family, where the subfamily is non-steroidal.
Human liver HepG2 cells are transiently transfected with multiple reporter transcription units (MRTUs) in 6-well plates using FuGene 6 reagent (Roche; 3 ml FuGene/1 mg DNA). The MRTU constructs are regulated by a cis-regulating element (promoter). Each RTU expresses a GAL4-UAS that regulates the transcription of a nearby target reporter gene sequence. A major difference between the CIS and TRANS system is that in CIS activities of endogenous TFs are measured, whereas the TRANS assay evaluates changes in activities of exogenous, chimeric NR-Gal4 proteins. […] At the end of 24 hour incubation, total RNA was isolated using TriZol reagent (Invitrogen). The isolated RNA is then reverse-transcribed using oligo(dT) primer and Mo-MLV reverse transcriptase (Invitrogen) with DNAse I (Ambion) treatment for 30 min. The one-tenth of the produced cDNA was amplified by PCR using Taq DNA polymerase (Invitrogen) and two reporter sequence-specific primers. The PCR products were fluorescently labeled by primer extension with 6-arboxyfluorescein (6-FAM) 5'-labeled reporter sequence-specific primer (2 min at 95 C, 20 s at 68 C and 10 min at 72 C) and these products were digested with 5U of HpaI (New England Biolabs) for 2h at 37 C. The fragments were purified using Qiaquick PCR columns (Qiagen), analyzed on an ABI 3130xL genetic analyzer (Applied Biosystems) with peak positions identified by using a set of X-rhodamine (ROX)-labeled MapMarker1000 molecular weight standards (BioVentures). The raw capillary electrophoresis data was processed using Attagraph software (Attagene).

Row | SMILES | outcome | AC50
1 | CC(c1cc2ccccc2s1)N(O)C(N)=O (stereo not drawn) | inactive | 
2 | C=C(c1ccc(C(=O)O)cc1)c1cc2c(cc1C)C(C)(C)CCC2(C)C | inactive | 
3 | CC(C)(Oc1ccc(Cl)cc1)C(=O)O | inactive | 
4 | Cc1cccc(Nc2cc(Cl)nc(SCC(=O)O)n2)c1C |  | 11.9 µM (active)
5 | CC(C)(Oc1ccc(C2CC2(Cl)Cl)cc1)C(=O)O (stereo not drawn) |  | 113 µM (active)
6 | C[C@]12C=CC(=O)C=C1CC[C@@H]1[C@@H]2C(=O)C[C@@]2(C)[C@H]1CC[C@]2(O)C(=O)CO | inactive | 
7 | Cc1ccc(C)c(OCCCC(C)(C)C(=O)O)c1 |  | 50 µM (active)
8 | Cc1c(C)c2c(c(C)c1O)CCC(C)(COc1ccc(CC3SC(=O)NC3=O)cc1)O2 (stereo not drawn) | inactive | 
9 | CC(C)OC(=O)C(C)(C)Oc1ccc(C(=O)c2ccc(Cl)cc2)cc1 | inactive | 
10 | C[C@@H]1C[C@H]2[C@@H]3CCC4=CC(=O)C=C[C@]4(C)[C@@]3(F)[C@@H](O)C[C@]2(C)[C@@]1(O)C(=O)COP(=O)(O)O | inactive | 
11 | Cc1nc(-c2ccc(C(F)(F)F)cc2)sc1C(=O)NCc1ccc(OC(C)(C)C(=O)O)cc1 |  | 0.0823 µM (active)
12 | CC(C)(Oc1ccc(CCNC(=O)c2ccc(Cl)cc2)cc1)C(=O)O |  | 23.6 µM (active)
13 | CN(CCOc1ccc(CC2SC(=O)NC2=O)cc1)c1ccccn1 (stereo not drawn) |  | 8.4 µM (active)
